Compound activity as filed in PubChem BioAssay.
GLD-1 TGE inh = GLD-1/TGE RNA complex disruptors, primary screen, biochemical, fluorescence polarization; Female germline-specific tumor suppressor gld-1 (Caenorhabditis elegans), Q17339; inhibition, % at 5.96 µM; 320,000 tested, 0.44% active; AID 2280, 2010; purified GLD-1 + fluorescein TGE RNA;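 active = percent inhibition above a per-plate cutoff, the plate mean of test compounds plus 3 SD, cut at about 30% in these data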
MCL1-BIM inh = inhibitors of MCL1 binding to BIM-BH3, primary screen, biochemical, fluorescence polarization | Induced myeloid leukemia cell differentiation protein Mcl-1 (Homo sapiens), Q07820 | GST-MCL1 / FITC-Bim-BH3 fluorescence polarization | inhibition, % at 10.9 µM | 320,000 tested, 0.68% active;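 active = inhibition above the mean inhibition of all tested compounds plus 3 SD, set per campaign, cut at about 40% in these data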;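 also: higher means more loss of mP so more displacement of Bim peptide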
eLon inh = inhibitors of E. coli Lon protease, primary screen, biochemical, fluorescence polarization | 360,000 tested, 0.42% active | P0A9M0 | purified E. coli Lon protease | inhibition, % at 7.94 µM; in the data active = inhibition above about 13%, passing the limit was not always enough
BCLXL inh = inhibitors of human Bcl-xL, primary screen, biochemical, fluorescence polarization, HTS; Bcl-2-like protein 1 (Homo sapiens), Q07817; GST-Bcl-xL / FITC-Bim BH3 peptide fluorescence polarization; inhibition, % at 10.9 µM; 320,000 tested, 0.7% active; AID 2129, 2009;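 active = inhibition above the mean of all tested compounds plus 3 SD, cutoff set per campaign, cut at about 30% in these data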;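 also: inhibitors lower millipolarization by displacing the labeled peptide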
Target sequence (Q07817 whole entry, looked up): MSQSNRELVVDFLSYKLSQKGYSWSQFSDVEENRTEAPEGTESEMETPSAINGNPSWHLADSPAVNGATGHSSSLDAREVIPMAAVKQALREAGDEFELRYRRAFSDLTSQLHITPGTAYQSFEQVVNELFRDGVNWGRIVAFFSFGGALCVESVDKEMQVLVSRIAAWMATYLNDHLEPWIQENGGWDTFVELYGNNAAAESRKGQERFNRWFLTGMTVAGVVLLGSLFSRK
MEX-5 binding = MEX-5 zinc finger RNA-binding disruptors – biochemical, C. elegans, fluorescence polarization, MLPCN library, primary screen; Zinc finger protein mex-5 (Caenorhabditis elegans), Q9XUB2; MEX-5/FITC-TCR2 RNA binding; hits give low values; activity score (negative = inhibition of binding), % at 10 µM; 300,000 tested, 0.38% active; AID 1832, 2009;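 active = inhibition past about -25% in most replicates, and total fluorescence under double the plate's negative control median, limit read from the data; inconclusive = replicates evenly split on the limit, or fluorescence at least double controls; inactive = too little inhibition in most replicates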
Target sequence (Q9XUB2 whole entry, looked up): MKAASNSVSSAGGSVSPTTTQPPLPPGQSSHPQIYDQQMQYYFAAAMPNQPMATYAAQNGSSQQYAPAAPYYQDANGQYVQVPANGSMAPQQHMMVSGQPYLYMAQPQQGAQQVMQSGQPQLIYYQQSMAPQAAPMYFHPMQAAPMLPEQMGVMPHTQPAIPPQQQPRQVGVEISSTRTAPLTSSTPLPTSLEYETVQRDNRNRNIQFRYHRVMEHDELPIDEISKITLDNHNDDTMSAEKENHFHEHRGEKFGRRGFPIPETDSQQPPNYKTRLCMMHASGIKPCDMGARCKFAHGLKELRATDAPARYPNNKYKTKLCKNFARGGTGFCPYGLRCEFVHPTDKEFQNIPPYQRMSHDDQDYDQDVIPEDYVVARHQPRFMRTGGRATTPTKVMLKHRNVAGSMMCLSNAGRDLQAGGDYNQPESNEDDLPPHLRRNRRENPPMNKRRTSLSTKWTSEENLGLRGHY
Bcl-xL conf = Bcl-xL inhibitors blocking Bim BH3 binding, confirmation, counter-screen for MCL1 inhibitor project, biochemical, fluorescence polarization; 1,700 tested, 54% active; GST-Bcl-xL / FITC-Bim BH3 peptide FP binding; inhibition, % at 10.9 µM; shares compounds with MCL1-BIM inh;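 active = inhibition above a cutoff equal to the mean inhibition of all tested compounds plus 3 SD, cut at about 30% in these data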
MCL1 inh confirm = inhibitors of MCL1 binding to BIM-BH3, confirmation, biochemical, fluorescence polarization, triplicate | shares compounds with MCL1-BIM inh | GST-MCL1 / FITC-Bim-BH3 fluorescence polarization | inhibition, % at 10.9 µM | 1,700 tested, 61% active | AID 2168, 2009;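 active = inhibition above the average of all tested compounds plus 3 SD, cut at about 40% in these data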
Hits are given with their value; 0 = inactive; ? = inconclusive; - = no result shown; + = active, no number. Compounds with a hit are over-represented: about 1.4% of the library has one in this group of screens.

SMILES | GLD-1 TGE inh | MCL1-BIM inh | eLon inh | BCLXL inh | MEX-5 binding | Bcl-xL conf | MCL1 inh confirm
CCCC1Nc2ccc(C(=O)O)cc2C2C=CCC12 (stereo unspecified) | 0 | 87 | 0 | 49 | -49 | 0 | 0
Nc1nnc(CC(=O)N/N=C/c2cccc([N+](=O)[O-])c2)s1 | 0 | 0 | 0 | 0 | 0 | - | -
COc1ccc(-c2cc(=O)c3c(O)cc(O)cc3o2)cc1 | 0 | 0 | 0 | 0 | - | - | -
CC(C)(c1ccc(O)cc1)c1ccc(O)c(C(=O)O)c1 | - | - | 0 | - | - | - | -
O=S(=O)(c1cccs1)N1CN(Cc2ccco2)c2nc3ccccc3nc21 | 140 | 172 | 0 | 156 | 0 | 0 | 0
O=S(=O)(c1cccc2cccnc12)N1CCCCC1 | 0 | 0 | 0 | 0 | 0 | - | -
CCN1CCN(c2cc(N3CCN(C(=O)c4ccco4)CC3)c3c4c(onc24)-c2ccccc2C3=O)CC1 | 0 | 103 | 0 | 92 | 0 | 52 | 0
Cc1ccc(C(=O)N2CCOCC2)cc1[N+](=O)[O-] | 0 | 0 | 0 | 0 | 0 | - | -
CCOC(=O)c1cc(N2CCCCC2)nc2ccccc12 | - | - | 0 | - | - | - | -
CC(=O)NC(c1ccccc1)c1nc(-c2cc(F)cc(F)c2)cs1 (stereo unspecified) | - | - | 0 | - | - | - | -
O=C1C(CO)C(CO)C(CO)C1CO (stereo unspecified) | - | - | 0 | - | - | - | -
O=C(CSc1nnc2ccccn12)Nc1ccccc1[N+](=O)[O-] | - | - | 0 | - | - | - | -
CCCCCCn1c(=O)[nH]c2nc3cc(N)ccc3nc2c1=O | 187 | + | - | 187 | -49 | 171 | 198
c1coc(-c2nc3ccccc3nc2-c2ccco2)c1 | 0 | 60 | 0 | 34 | ? | 34 | 42
O=C1C=CC(=Nc2ccc3c(c2)Cc2cc(F)ccc2-3)O1 | - | - | 0 | - | - | - | -
O=c1c2c3c(sc2[nH]c(=S)n1Cc1ccco1)CCC3 | 0 | 48 | 0 | 0 | 0 | 0 | 41
O=C(COC(=O)c1ccc(Cl)c(S(=O)(=O)N2CCCCC2)c1)NC1CCCCC1 | - | - | 0 | - | - | - | -
O=C(CNC(=O)c1ccccc1Br)N/N=C\c1cc([N+](=O)[O-])cc(Br)c1O | 0 | 42.0 | 0 | 0 | 0 | 0 | 0
O=C(NC1CCCC1)c1ccc2nc(-c3ccco3)c(-c3ccco3)nc2c1 | 0 | 64 | 0 | 41 | - | 40 | 76
Cc1ccc(N(CC(=O)NC2CCCCC2)C(=O)CNC(=O)c2cccs2)cc1 | 0 | 0 | 0 | 0 | 0 | - | -
O=C1C=C(O)c2c(O)cccc2C1=O | 0 | 0 | - | 0 | - | - | -
O=C(O)c1cc(O)c2c(c1)C(=O)c1cccc(O)c1C2=O | 89 | 147 | 0 | 114 | -28 | 118 | 144
Nc1nnc(CC(=O)N/N=C/c2cc([N+](=O)[O-])cc(Br)c2O)s1 | 0 | 44.1 | 0 | 0 | ? | 0 | 43.3
Cc1ccc(-c2cc(C(F)(F)F)c(C#N)c(=O)[nH]2)cc1 | 0 | 0 | 0 | 0 | 0 | - | -
O=C(NC(c1ccc(Cl)cc1)c1cnccn1)C1CCN(CCCc2ccccc2)CC1 (stereo unspecified) | - | - | 0 | - | - | - | -
SMILES | GLD-1 TGE inh | MCL1-BIM inh | eLon inh | BCLXL inh | MEX-5 binding | Bcl-xL conf | MCL1 inh confirm
Cc1cc(=O)c2c([nH]1)c(C)cc1[nH]c(C)c(C)c12 | 68 | 100 | 0 | 101 | - | 0 | 0
CC(=O)Nc1ccc2cc3ccc(NC(C)=O)cc3nc2c1 | 0 | 63 | 0 | 60 | -36 | 156 | 195
C[C@H]1CN([C@@H](C)CO)C(=O)CCCn2nncc2CO[C@H]1CN(C)C(=O)c1ccc2ccn(C)c2c1 | - | - | 0 | - | - | - | -
CCn1cc(CN2CCCC(C(=O)Nc3cccc(-n4cccn4)c3)C2)cn1 (stereo unspecified) | - | - | 0 | - | - | - | -
COc1ccc(NC(=O)c2cc(C3CCCCN3C(=O)c3cc(C(C)(C)C)nn3C)on2)c(C)c1 (stereo unspecified) | - | - | 0 | - | - | - | -
CCCCC[C@H](O)/C=C/C1C(=O)C=C[C@H]1C/C=C\CCCC(=O)OC (stereo partly specified) | - | - | 0 | - | - | - | -
COc1cc(C(CCN2CCOCC2)c2c(OC)cc(OC)c3c(-c4ccccc4)cc(=O)oc23)cc(OC)c1OC (stereo unspecified) | - | - | 0 | - | - | - | -
CC(CS(=O)(=O)c1cccc2cccnc12)N1CCCCC1 (stereo unspecified) | 40 | 65 | 0 | 62 | 0 | 33 | 42
CCCn1c(=O)c2ccccc2n2c(SCc3cc(=O)oc4ccc5ccccc5c34)nnc12 | 30.9 | 40.5 | 0 | 35.4 | 0 | 0 | 0
CCNc1nc2c(c(=O)[nH]c(=O)n2C)n1CC(C)C | 0 | 0 | 0 | 0 | 0 | - | -
O=C(NCCO)c1ccc2nc(-c3ccco3)c(-c3ccco3)nc2c1 | 0 | 56 | 0 | 43 | -39 | 60 | 77
Oc1cccc(N2Cc3ccccc3C2)c1 | 0 | 0 | 0 | 0 | 0 | - | -
CN(C)C=Nc1nonc1-c1ccccc1 | 0 | 0 | 0 | 0 | 0 | - | -
CN(C)C=Nc1c(Br)cc(Br)c2nonc12 | 0 | 69 | 0 | 92 | ? | 90 | 115
O=c1cc(CN2CCc3ccccc32)nc2sccn12 | 0 | 0 | 0 | 0 | 0 | - | -
Cc1ccc(S(=O)(=O)c2cc3ccccc3oc2=O)cc1 | 0 | 0 | 0 | 0 | 0 | - | -
COC1=CC(=O)C(O)=C(CCCCCCC/C=C/CCCCCCCC2=C(O)C(=O)C=C(OC)C2=O)C1=O | 0 | 107 | 0 | 45 | 0 | 32 | 81
COc1cccc2c(N/N=C/c3ccc(O)c(O)c3)cc(C)nc12 | 0 | 41 | 0 | 0 | 0 | 51 | 73
COc1ccc(C(=O)CCC(=O)N2CCN(c3cc(C)ccc3C)CC2)cc1 | 0 | 0 | 0 | 0 | 0 | - | -
Nc1nc(N)c2ncn(C3C=CC(CO)C3)c2n1 (stereo unspecified) | - | - | 0 | - | - | - | -
CN1CCc2cccc3c2[C@@H]1Cc1ccc(O)c(O)c1-3 | 0 | 70.5 | 0 | 48.7 | - | 0 | 0
COC(=O)c1ccc2ccn(CC(=O)NC3CCCCC3)c2c1 | 0 | 49 | 0 | 0 | 0 | 0 | 0
Cc1ccc(-c2csc(-c3c[nH]c4ccccc34)n2)c(C)c1 | 0 | 89 | 0 | 0 | 0 | 0 | 0
